# Reference: PubChem BioAssay (NCATS)
# Records with an inconclusive call do not appear. A call without a number means that no potency is given here. Calls of active or inactive are those of the source. Unless noted, calls come from the whole dose curve; as a rule, active = well fitted curve in the direction sought with a large enough effect; inconclusive = small, poorly fitted or top-dose-only effect, or another doubt; inactive = no such curve, though single readings can be large; an effect the other way counts as inactive or inconclusive.
# Experiments:
# [1] = biological target: Calcium and integrin-binding protein 1 (Homo sapiens) (UniProt Q99828); experiment: Primary qHTS for Identification of Calcium Integrin Binding Protein 1 (CIB1) Competitor (AID 1508620);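 note: GST tagged CIB1 binding a fluorescein labelled alphaIIb integrin peptide tracer; top concentration of the series differs between compounds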
# Chain of Calcium and integrin-binding protein 1 (Homo sapiens) (Q99828 whole entry, looked up): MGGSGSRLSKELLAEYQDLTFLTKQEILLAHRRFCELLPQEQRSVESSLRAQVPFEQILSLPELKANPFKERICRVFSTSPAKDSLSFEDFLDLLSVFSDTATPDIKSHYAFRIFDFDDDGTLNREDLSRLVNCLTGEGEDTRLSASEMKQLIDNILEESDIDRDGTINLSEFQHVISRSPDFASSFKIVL
# Procedure, shortened: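 Fluorescence polarization competition: GST-tagged CIB1 (1 uM final) preincubated with compound 15 min at room temperature, then FITC-labelled alphaIIb peptide (100 nM final) added. After 15 min at room temperature, polarization read at Ex 480/Em 540.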
# [2] = Primary qHTS for small molecule stabilizers of the endoplasmic reticulum resident proteome: Secreted ER Calcium Modulated Protein (SERCaMP) assay (AID 1508630)
# Procedure, shortened: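 GLuc-SERCaMP-expressing SH-SY5Y cells, pretreated 16 h with compound, are challenged with thapsigargin to empty ER calcium stores; after 4 h, coelenterazine is added directly to the medium and luminescence is imaged.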
# [3] = A High-Content qHTS Against Drug Library for the Identification of Small Molecules that Inhibit DYT1 Early Onset Primary Dystonia-Associated Cell Pathology (AID 1645839; calls by dose curve; note: potency is the fitted concentration of half-maximal effect)
# Procedure, shortened: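 Flp-In T-REx 293 cells with tetracycline-inducible EGFP-delE hTOR1A (WT EGFP-hTOR1A as reference), 800 cells/well; compound added with tetracycline, 48 h at 37 C. Fixed, permeabilized cells imaged; %pathology (punctate TorsinA) primary, cell count counterscreen.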
# [4] = biological target: Cytochrome P450 2D6 (Homo sapiens) (UniProt P10635); experiment: Cytochrome P450 family 2 subfamily D member 6 (CYP2D6) small molecule antagonists: luciferase biochemical (cell-free) qHTS assay (AID 1645840; active = well fitted curve in the direction sought with a large enough effect in the repeat runs; an effect the other way counts as inactive or inconclusive; note: nearly all actives have a fitted effect of over 55% in size; note: potency is the fitted concentration of half-maximal effect)
# Chain of Cytochrome P450 2D6 (Homo sapiens) (P10635 whole entry, looked up): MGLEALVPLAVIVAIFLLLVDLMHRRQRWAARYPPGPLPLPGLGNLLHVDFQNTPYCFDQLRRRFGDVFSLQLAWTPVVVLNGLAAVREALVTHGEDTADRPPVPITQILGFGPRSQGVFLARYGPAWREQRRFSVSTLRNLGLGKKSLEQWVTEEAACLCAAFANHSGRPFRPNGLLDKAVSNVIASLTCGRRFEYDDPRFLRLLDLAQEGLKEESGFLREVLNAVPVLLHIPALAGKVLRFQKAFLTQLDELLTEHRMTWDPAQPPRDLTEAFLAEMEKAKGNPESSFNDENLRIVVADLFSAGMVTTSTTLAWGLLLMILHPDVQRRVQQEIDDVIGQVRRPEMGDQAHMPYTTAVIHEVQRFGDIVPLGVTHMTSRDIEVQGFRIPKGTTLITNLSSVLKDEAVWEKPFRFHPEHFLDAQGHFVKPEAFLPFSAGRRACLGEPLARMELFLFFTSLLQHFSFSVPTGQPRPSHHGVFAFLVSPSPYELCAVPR
# Procedure, shortened: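 P450-Glo luminescent screen: recombinant CYP2D6 enzyme–proluciferin substrate mix preincubated with compound 10 min at room temperature, then NADPH regeneration added for 1 h at room temperature. Detection reagent added for 20 min; luciferin light read as relative luminescence units.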
# [5] = biological target: Cytochrome P450 2C9 (Homo sapiens) (UniProt P11712); experiment: Cytochrome P450 family 2 subfamily C member 9 (CYP2C9) small molecule antagonists: luciferase biochemical (cell-free) qHTS assay (AID 1645842; active = well fitted curve in the direction sought with a large enough effect in the repeat runs; an effect the other way counts as inactive or inconclusive; note: nearly all actives have a fitted effect of over 55% in size; note: potency is the fitted concentration of half-maximal effect)
# Chain of Cytochrome P450 2C9 (Homo sapiens) (P11712 whole entry, looked up): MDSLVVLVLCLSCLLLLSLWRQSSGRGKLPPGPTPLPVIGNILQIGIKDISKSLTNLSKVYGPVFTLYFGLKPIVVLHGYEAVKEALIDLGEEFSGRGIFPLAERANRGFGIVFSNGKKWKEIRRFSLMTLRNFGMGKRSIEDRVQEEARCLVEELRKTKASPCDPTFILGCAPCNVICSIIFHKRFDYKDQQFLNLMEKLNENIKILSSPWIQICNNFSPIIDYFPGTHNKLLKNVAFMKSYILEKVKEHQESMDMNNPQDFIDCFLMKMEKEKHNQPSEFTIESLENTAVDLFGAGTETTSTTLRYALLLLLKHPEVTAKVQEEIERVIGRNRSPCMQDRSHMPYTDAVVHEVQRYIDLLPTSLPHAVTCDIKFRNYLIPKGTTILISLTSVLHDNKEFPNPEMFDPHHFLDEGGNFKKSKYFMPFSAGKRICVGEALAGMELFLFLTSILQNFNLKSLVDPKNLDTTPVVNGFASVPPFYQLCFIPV
# Procedure, shortened: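 Luminescence, after 20 min with luciferin detection reagent, reflected CYP2C9 turnover during a 1 h NADPH-driven reaction at 37C. Enzyme-substrate mix contained 0.4% bovine serum albumin and was preincubated with compound 10 min at room temperature.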
Compound,Potency [1],Potency [2],Potency [3],Potency [4],Potency [5]
CC(=O)Oc1ccc(C(c2ccc(OC(C)=O)cc2)c2ccccn2)cc1,inactive,inactive,inactive,15.5 µM (active),17.4 µM (active)
CC(=O)OCC(=O)[C@@]1(O)CC[C@H]2[C@@H]3CCC4=CC(=O)C=C[C@]4(C)[C@H]3[C@@H](O)C[C@@]21C,inactive,inactive,inactive,–,inactive
CC(=O)[C@H]1CC[C@H]2[C@@H]3C[C@H](C)C4=CC(=O)CC[C@]4(C)[C@H]3[C@@H](O)C[C@]12C,inactive,inactive,inactive,–,0.86 µM (active)
Cc1cccc(C)c1NC(=O)CN1CCN(CCCC(c2ccc(F)cc2)c2ccc(F)cc2)CC1,inactive,inactive,inactive,2.75 µM (active),19.5 µM (active)
CCOc1ccc(NC(=O)CC(C)O)cc1 (stereo not drawn),inactive,inactive,inactive,–,inactive
CCCC(=O)Nc1ccc(OCC(O)CNC(C)C)c(C(C)=O)c1 (stereo not drawn),inactive,–,inactive,inactive,–
COc1cc(C=C2CCC/C(=C\c3ccc(O)c(OC)c3)C2=O)ccc1O,inactive,–,7.08 µM (active),–,–
O=C1[C@H]2CCCC[C@H]2C(=O)N1CCCCN1CCN(c2nsc3ccccc23)CC1,inactive,–,inactive,12.3 µM (active),inactive
CC1(C)O[C@@H]2C[C@H]3[C@@H]4CCC5=CC(=O)CC[C@]5(C)[C@@]4(F)[C@@H](O)C[C@]3(C)[C@]2(C(=O)CCl)O1,inactive,–,inactive,inactive,8.71 µM (active)
CCOC(=O)OC(C)OC1=C(C(=O)Nc2ccccn2)N(C)S(=O)(=O)c2ccccc21 (stereo not drawn),inactive,–,inactive,inactive,–
